In publication PMC8384837, “Expanding the binding specificity for RNA recognition by a PUF domain” one finds binding signal data, which are given here for seven sequences.

Holding throughout (test): yeast three-hybrid, YBZ-1, SC-Leu-His + 0.5 mM 3-AT, 4 days
Common to all, as to conditions: tags: N-Gal4 AD-HA kept; label: inside an RPR1-promoter hybrid RNA with tandem MS2 sites; ssRNA

For one assay, the target named is PUM1 PUF domain R3-LSG (Homo sapiens, UniProt Q14671 828-1176, C935L;R936S;Q939G). The gist of the method: (§1)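 A centromeric plasmid in strain YBZ-1 co-expressed Pumilio-1 PUF domain libraries, randomized at the three base-contacting residues of each repeat, with matching RNA elements; the strain carries a LexA–MS2 coat fusion and a HIS3 reporter. After four days on SC-Leu (input) or SC-Leu-His + 0.5 mM 3-AT (selection), the repeat regions were PCR-amplified and Illumina-sequenced. The interaction score is the log change in variant frequency from input to selection, using log2 and a pseudocount of 1 where absent.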
PUM1 PUF domain R3-LSG, sequence (Q14671 828-1176 C935L/R936S/Q939G): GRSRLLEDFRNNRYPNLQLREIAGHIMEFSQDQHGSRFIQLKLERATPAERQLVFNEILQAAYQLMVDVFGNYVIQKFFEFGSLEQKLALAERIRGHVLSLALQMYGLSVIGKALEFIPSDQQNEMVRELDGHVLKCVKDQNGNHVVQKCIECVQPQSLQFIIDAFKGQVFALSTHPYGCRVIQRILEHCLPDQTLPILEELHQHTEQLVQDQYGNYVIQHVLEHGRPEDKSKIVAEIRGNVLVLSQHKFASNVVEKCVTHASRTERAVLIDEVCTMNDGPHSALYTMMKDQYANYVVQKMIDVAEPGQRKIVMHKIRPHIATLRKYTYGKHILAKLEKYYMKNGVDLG

For the next assay, the target named is PUM1 PUF domain R3-LST (Homo sapiens, UniProt Q14671 828-1176, C935L;R936S;Q939T). Summed up: as §1
PUM1 PUF domain R3-LST, sequence (Q14671 828-1176 C935L/R936S/Q939T): as the sequence (Q14671 828-1176 C935L/R936S/Q939G) above, with G112T counted along it
Another assay concerns the target PUM1 PUF domain R3-SPT (Homo sapiens, UniProt Q14671 828-1176, C935S;R936P;Q939T). The gist of the method: as §1
A further assay deals with PUM1 PUF domain R8-PWQ (Homo sapiens, UniProt Q14671 828-1176, N1122P;Y1123W). The gist of the method:
as §1

Another assay addresses T1, PUM1 PUF domain R6-VWV (Homo sapiens, UniProt Q14671 828-1176, N1043V;Y1044W;Q1047V).
T1 sequence: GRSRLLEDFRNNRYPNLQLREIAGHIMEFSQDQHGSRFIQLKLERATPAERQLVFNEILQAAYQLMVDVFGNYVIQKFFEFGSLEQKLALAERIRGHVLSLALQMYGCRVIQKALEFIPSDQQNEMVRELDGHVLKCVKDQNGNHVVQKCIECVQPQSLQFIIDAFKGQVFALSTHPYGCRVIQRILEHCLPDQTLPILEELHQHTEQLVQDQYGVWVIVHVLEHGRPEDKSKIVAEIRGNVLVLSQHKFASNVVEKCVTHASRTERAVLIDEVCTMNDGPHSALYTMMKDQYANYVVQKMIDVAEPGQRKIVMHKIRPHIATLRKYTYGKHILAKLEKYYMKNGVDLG
The gist of the method:
as §1

For the next assay, the target named is PUM1 PUF domain R4-DFG (Homo sapiens, UniProt Q14671 828-1176, N971D;H972F;Q975G). The gist of the method:
as §1

A further assay deals with PUM1 PUF domain R4-GPR (Homo sapiens, UniProt Q14671 828-1176, N971G;H972P;Q975R). Summed up: as §1
The next assay deals with PUM1 PUF domain R4-NQQ (Homo sapiens, UniProt Q14671 828-1176, H972Q). Summed up:
as §1

A further assay addresses PUM1 PUF domain R7-VSR (Homo sapiens, UniProt Q14671 828-1176, S1079V;N1080S;E1083R). Summed up: as §1

Consider “GGCUAGAACUAGUGGAUCCCCCGGCGCCCGGCGGCUCGAGCCCGGGUAAGUGUAAGUAGUCUGCAUGCCGCCGGGCGCCAUGCCUGCAGGUCGACUCUAGAAAACAUG”, for which the binding signal was 2.82 log2 enrichment (interaction score) with PUM1 PUF domain R3-LSG and 3.44 log2 enrichment (interaction score) with PUM1 PUF domain R3-LST.
For “GGCUAGAACUAGUGGAUCCCCCGGCGCCCGGCGGCUCGAGCCCGGGUAAGUGUAAUUAGUCUGCAUGCCGCCGGGCGCCAUGCCUGCAGGUCGACUCUAGAAAACAUG”, the results for the binding signal with PUM1 PUF domain R3-LSG, with PUM1 PUF domain R3-SPT and with PUM1 PUF domain R3-LST were 1.48 log2 enrichment (interaction score), 1.18 log2 enrichment (interaction score) and 2.71 log2 enrichment (interaction score), respectively.
In the case of “GGCUAGAACUAGUGGAUCCCCCGGCGCCCGGCGGCUCGAGCCCGGGUAAGUGUAAAUAGUCUGCAUGCCGCCGGGCGCCAUGCCUGCAGGUCGACUCUAGAAAACAUG”, the binding signal with PUM1 PUF domain R8-PWQ was 3.79 log2 enrichment (interaction score); with PUM1 PUF domain R6-VWV it was 1.13 log2 enrichment (interaction score); with PUM1 PUF domain R4-DFG, 5.83 log2 enrichment (interaction score); in the assay with PUM1 PUF domain R3-SPT, 2.13 log2 enrichment (interaction score).
Consider “GGCUAGAACUAGUGGAUCCCCCGGCGCCCGGCGGCUCGAGCCCGGGUAAGUGUACAUAGUCUGCAUGCCGCCGGGCGCCAUGCCUGCAGGUCGACUCUAGAAAACAUG”, for which the binding signal with PUM1 PUF domain R4-GPR is 2.58 log2 enrichment (interaction score); with PUM1 PUF domain R4-DFG, 2.96 log2 enrichment (interaction score).
“GGCUAGAACUAGUGGAUCCCCCGGCGCCCGGCGGCUCGAGCCCGGGUAAGUGUAUAUAGUCUGCAUGCCGCCGGGCGCCAUGCCUGCAGGUCGACUCUAGAAAACAUG”: the binding signal with PUM1 PUF domain R4-GPR was 0.87 log2 enrichment (interaction score); in the assay with PUM1 PUF domain R4-NQQ, 2.71 log2 enrichment (interaction score).
With “GGCUAGAACUAGUGGAUCCCCCGGCGCCCGGCGGCUCGAGCCCGGGUAAGUGAAAAUAGUCUGCAUGCCGCCGGGCGCCAUGCCUGCAGGUCGACUCUAGAAAACAUG”, the binding signal with PUM1 PUF domain R6-VWV is 4.54 log2 enrichment (interaction score).
For the sequence “GGCUAGAACUAGUGGAUCCCCCGGCGCCCGGCGGCUCGAGCCCGGGUAAGUUUAAAUAGUCUGCAUGCCGCCGGGCGCCAUGCCUGCAGGUCGACUCUAGAAAACAUG”, the binding signal in the assay with PUM1 PUF domain R7-VSR was 3.33 log2 enrichment (interaction score).
